S16 viability: S16 Schwann cell cytotoxicity; S16 Pmp22-F2sN Schwann cells viability, CellTiter-Glo, 24 h; Potency, µM (series often up to 57.5 µM), inactives show at the top dose activity change, negative = cytotoxicity, usual class: cytotoxic; 43,000 tested, 0.48% active; note: potency is the fitted concentration of half-maximal effect; % is set by controls: 0 for no effect and ±100 for the full control effect; nearly all actives have a fitted effect of over 65% in size
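S16 Schwann cells carrying the Pmp22-F2sN reporter, seeded in 1536-well format, were exposed to library compounds for 24 h at 37C. Viability was read as CellTiter-Glo luminescence after 15 min at room temperature.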
mTORC1 inh: mTORC1 pathway inhibition measured by phospho-rpS6; 44,000 tested, 0.78% active; Potency, µM (series often up to 38.3 µM), for inactives: at the highest dose activity change, negative = inhibition, usual class: inhibitors; Tsc2-/- p53-/- MEF, phospho-rpS6 immunofluorescence/PI, 24 h; AID 493208;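 note: potency is the fitted concentration of half-maximal effect; plate controls were DMSO for no effect and rapamycin for full effect; nearly all actives have a fitted effect of over 50% in size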
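Plate MEFs (Tsc2-/-, p53-/-, empty vector) in DMEM/10% FBS; after 24 h add compound, incubate 24 h at 37 degree Celsius; fix in PFA/TX-100, block, stain phospho-rpS6 and 10 uM PI; scan at 488 nm; report % positive cells.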
HTT-AS promoter: HTT-AS promoter activation; HEK293 HTT-AS promoter firefly luciferase reporter, 24 h; response scale: percent change from vehicle, -100% = no light; Potency, µM (doses to about 57.5 µM), inactives show top-dose activity change, positive = activation, usual class: activators; 48,000 tested, 0.24% active; AID 1508624; note: potency is the fitted concentration of half-maximal effect; nearly all actives have a fitted effect of over 55% in size
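Firefly luciferase readout (Dual-Glo, 10 min RT) after 24 h, 37 °C compound exposure (final up to 57.5 uM) of HEK293 reporter cells cultured 24 h beforehand; PTC124 at 50 uM final as control inhibitor; activity scaled vehicle 0%, zero RLU -100%.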
HTT prom inh: HTT promoter inhibition | HEK293 HTT promoter firefly luciferase reporter, 24 h | Potency, µM (series often up to 57.5 µM), inactives show at the top dose activity change, negative = inhibition, hits mostly inhibitors | 48,000 tested, 0.93% active; note: potency is the fitted concentration of half-maximal effect; nearly all actives have a fitted effect of over 50% in size
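HEK293 luciferase promoter-reporter cells (2,500/well) plated 24 h, then compounds added at up to 57.5 uM final for 24 h at 37 °C. Firefly luminescence by Dual-Glo, normalized to vehicle (0%) and zero RLU (-100%).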
PMP22 txn prim: modulates PMP22 transcription in S16 Schwann cells. S16 Pmp22-F2sN Schwann cells (luciferase reporters placed in the Pmp22 gene), FLuc/NLuc coincidence luminescence, 24 h. Potency, µM (titrated, usually from 57.5 µM), without a hit: top-dose activity change, negative = inhibition, hits mostly inhibitors. 43,000 tested, 2% active; active = clear falling dose curves in both reporters; inconclusive = both reporters move, but less clearly or upward; inactive = either reporter flat; the % is the NLuc reporter signal; note: potency is the fitted concentration of half-maximal effect; % is set by controls: 0 for no effect and ±100 for the full control effect
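Rat S16 Pmp22-F2sN cells, 500-1,000/well in phenol red-free DMEM + 10% FBS, compound-treated 24 h (37C, 5% CO2). Luminescence: FLuc read, Stop&Glo added, NLuc read.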
NLuc saturating: counter-screen for PMP22 expression modulators: NanoLuc inhibition, saturating substrate | Potency, µM (series often up to 57.5 µM), inactives show at the highest dose activity change, negative = inhibition, hits mostly inhibitors | Secreted NLuc enzyme (filtered S16 cell medium), Nano-Glo luminescence | 690 tested, 4% active | shares compounds with PMP22 txn prim; note: potency is the fitted concentration of half-maximal effect; % is set by controls: 0 for no effect and ±100 for the full control effect
NLuc Km ctr: NanoLuc inhibition at Km substrate, PMP22 artifact check; 690 tested, 5% active; shares compounds with PMP22 txn prim; Potency, µM (highest dose often 57.5 µM), without a hit: at the highest dose activity change, negative = inhibition, most hits filed as inhibitors; secreted NLuc enzyme, coelenterazine luminescence, Km conditions; AID 1508639; note: potency is the fitted concentration of half-maximal effect; % is set by controls: 0 for no effect and ±100 for the full control effect
FLuc ctr PMP22: counter-screen for PMP22 expression modulators: firefly luciferase inhibition | shares compounds with PMP22 txn prim | purified P. pyralis FLuc, luminescence, 10 min | Potency, µM (doses to about 57.5 µM), without a hit: at the highest dose activity, negative = inhibition, most hits filed as inhibitors | 690 tested, under 10 active; note: % of control where 0% means no effect
Target sequence (P08659 whole entry, looked up): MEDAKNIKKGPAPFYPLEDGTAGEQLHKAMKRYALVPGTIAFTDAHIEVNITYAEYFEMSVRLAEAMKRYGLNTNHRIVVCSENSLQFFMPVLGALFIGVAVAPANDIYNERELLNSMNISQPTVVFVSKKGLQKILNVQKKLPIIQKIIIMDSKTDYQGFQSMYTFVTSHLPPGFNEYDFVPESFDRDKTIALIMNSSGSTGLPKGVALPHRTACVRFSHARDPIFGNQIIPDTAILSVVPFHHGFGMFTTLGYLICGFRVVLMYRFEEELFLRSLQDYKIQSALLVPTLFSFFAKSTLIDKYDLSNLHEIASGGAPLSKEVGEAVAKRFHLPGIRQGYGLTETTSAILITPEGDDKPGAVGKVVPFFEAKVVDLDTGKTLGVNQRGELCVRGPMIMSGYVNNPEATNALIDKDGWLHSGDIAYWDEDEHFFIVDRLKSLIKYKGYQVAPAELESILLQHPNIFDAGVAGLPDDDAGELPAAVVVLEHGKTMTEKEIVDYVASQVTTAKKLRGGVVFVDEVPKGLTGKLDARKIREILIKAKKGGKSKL
S16 viab conf: S16 Schwann cell cytotoxicity, confirmatory. S16 Schwann cells viability, CellTiter-Glo ATP luminescence, 24 h. Potency, µM (series often up to 57.5 µM), for the others: at the top dose activity change, negative = viability loss, most hits filed as cytotoxic. shares compounds with PMP22 txn prim. AID 1508641. 690 tested, 7% active; note: potency is the fitted concentration of half-maximal effect; % is set by controls: 0 for no effect and ±100 for the full control effect
PMP22 txn conf: PMP22 transcription modulation, confirmatory. shares compounds with PMP22 txn prim. S16 Schwann cells Pmp22-F2sN, dual luciferase, 24 h. AID 1508646. 690 tested, 22% active. Potency, µM (titrated, usually from 57.5 µM), inactives show at the top dose activity change, negative = inhibition, most hits filed as inhibitors; active = clear falling dose curves in both reporters; inconclusive = both reporters move, but less clearly or upward; inactive = either reporter flat; the % is the FLuc reporter signal; note: potency is the fitted concentration of half-maximal effect
PMP22 HiBiT cnf: rat PMP22 protein level modulation, confirmatory; S16 Schwann cells Pmp22-HiBiT, luminescence, 48 h; shares compounds with PMP22 txn prim; Potency, µM (doses to about 27.9 µM), for inactives: at the highest dose activity change, negative = inhibition, hits mostly inhibitors; AID 1508647; 95 tested, under 10 active
* marks the source's active call; other numbers are inactive results; ? = inconclusive; . = no result given. Only some compounds are listed: those with a hit (about 3.6% of all), similar ones and a draw of the others. Unless noted, calls come from the whole dose curve; as a rule, active = well fitted curve in the direction sought with a large enough effect; inconclusive = small, poorly fitted or top-dose-only effect, or another doubt; inactive = no such curve, though single readings can be large; an effect the other way counts as inactive or inconclusive.

SMILES	S16 viability	mTORC1 inh	HTT-AS promoter	HTT prom inh	PMP22 txn prim	others
C[C@@H]1CC[C@@]2(OC1)O[C@H]1C[C@H]3[C@@H]4CC=C5C[C@@H](O[C@@H]6O[C@H](CO)[C@@H](O[C@@H]7O[C@@H](C)[C@H](O)[C@@H](O)[C@@H]7O)[C@H](O)[C@@H]6O[C@@H]6O[C@@H](C)[C@H](O)[C@@H](O)[C@@H]6O)CC[C@]5(C)[C@@H]4CC[C@]3(C)[C@@H]1[C@H]2C	.	.	-15%	-6%	.
Cc1c(Cl)cccc1NC(=O)c1oc2ccc(S(=O)(=O)N3CCC4(CC3)OCCO4)cc2c1C	?	13µM*	-44%	?	14µM*	NLuc saturating=-15%;NLuc Km ctr=-3%;FLuc ctr PMP22=-5%;S16 viab conf=-24%;PMP22 txn conf=?;PMP22 HiBiT cnf=15%
CCc1ccc(-n2nc(C)c3c2NC(=O)CSC3c2ccc(OC)cc2OC)cc1 (centres undefined)	?	?	-37%	22µM*	?
Nc1c(C(=O)Nc2ccc(Cl)c(C(F)(F)F)c2)sc2nc3c(cc12)N1CCC3CC1	?	-13%	-72%	?	?
CC(C)(O)C=CC(=O)[C@](C)(O)[C@H]1[C@H](O)C[C@]2(C)[C@@H]3CC=C4[C@@H](C=C(O)C(=O)C4(C)C)[C@]3(C)C(=O)C[C@@]12C	.	.	-82%	?	.
CCCCNC(=O)c1cc(-c2cccnc2)nc2ccc(S(=O)(=O)NCCCC)cc12	25µM*	?	-12%	-16%	?
COc1ccc(NC(=O)CCn2cnc3onc(-c4ccc(F)cc4)c3c2=O)cc1OC	?	?	-54%	?	11µM*
CCOc1ccc(N(C(C)C(=O)Nc2cc(Cl)ccc2OC)S(C)(=O)=O)cc1 (centres undefined)	?	7.4µM*	-37%	?	?
Cc1ccccc1-n1c(/C=C/c2ccccc2F)nc2ccccc2c1=O	2%	-10%	-38%	?	?
Cc1ccccc1-n1c(Cn2cnc3c(N)ncnc32)nc2cccc(C)c2c1=O	.	.	-30%	?	.
COC1=CC(C)=C[C@@H](C)[C@@H](O)[C@@H](C)CC(C)=CC=C[C@H](OC)[C@H]([C@@H](C)[C@@H](O)[C@H](C)[C@@]2(O)C[C@@H](O)[C@H](C)[C@@H](C(C)C)O2)OC1=O	.	.	-28%	?	.
O=c1c2ccccc2nc(/C=C/c2cccc3ccccc23)n1-c1ccccc1Cl	?	10%	-11%	28µM*	?
N#Cc1cc2c(nc1SCC(=O)Nc1ccc(C(F)(F)F)cc1)C1CCN2CC1	?	-17%	-43%	14µM*	?
CCc1ccc(-n2nc(C)c3c2NC(=O)CSC3c2ccccc2C)cc1 (centres undefined)	?	-1%	-37%	?	?
O=C(NCCSc1c(-c2ccc(F)cc2)[nH]c2ccccc12)c1ccc(S(=O)(=O)N2CCOCC2)cc1	?	15µM*	-43%	?	?
CC1=C2C[C@@H]3[C@@H](CC=C4C[C@@H](O)CC[C@@]43C)[C@@H]2CC[C@]12O[C@H]1C[C@H](C)CN[C@H]1[C@H]2C	.	.	-6%	9%	.
CC(C)[C@]12O[C@@H]1[C@@H]1O[C@]13[C@]1(O[C@H]1C[C@@H]1C4=C(CC[C@@]13C)C(=O)OC4)[C@H]2O	.	.	?	-38%	.
N#Cc1cc2c(nc1SCC(=O)Nc1ccc(Cl)c(C(F)(F)F)c1)C1CCN2CC1	?	9%	-63%	16µM*	?

Bioassay records (PubChem BioAssay)
